Shown are actives, neighbours in structure and some others; about 4.2% of the full set was active somewhere.
VDR inhibitor: inhibitors of human vitamin D receptor | AID 504847 | VDR-SRC2-3 peptide fluorescence polarization, 2 h | P11473 | hit rate 0.93% among 400,000 | Potency, µM, for inactives: max response, negative = inhibition, most hits filed as inhibitors
Target sequence (P11473 whole entry, looked up): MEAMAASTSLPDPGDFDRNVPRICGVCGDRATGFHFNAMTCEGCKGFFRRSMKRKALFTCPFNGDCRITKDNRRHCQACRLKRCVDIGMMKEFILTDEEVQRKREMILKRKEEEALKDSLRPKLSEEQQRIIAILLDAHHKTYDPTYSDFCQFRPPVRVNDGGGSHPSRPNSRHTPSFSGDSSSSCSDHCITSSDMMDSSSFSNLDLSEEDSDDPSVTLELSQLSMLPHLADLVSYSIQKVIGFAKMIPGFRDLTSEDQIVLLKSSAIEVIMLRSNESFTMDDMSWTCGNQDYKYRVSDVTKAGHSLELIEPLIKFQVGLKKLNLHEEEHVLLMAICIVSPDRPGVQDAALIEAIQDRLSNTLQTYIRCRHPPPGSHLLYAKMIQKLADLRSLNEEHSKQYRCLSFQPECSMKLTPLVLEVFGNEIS
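VDR–SRC2-3 interaction, FP format. Cmpds 23 nl via pintool, brief spin, 2 h ambient incubation.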
PLK1 PBD inh: PLK1 (human) polo-box domain binding inhibition; P53350; Plk1 PBD binding of FITC phosphopeptide, fluorescence polarization; Potency, µM, inactives show max response, negative = inhibition, usual class: inhibitors; hit rate 2.8% among 360,000; note: series mostly up to about 57 µM; nearly all actives have a fitted effect of over 65% in size
ALOX12 inh: inhibitors of human 12S-lipoxygenase ALOX12; hit rate 1.1% among 580,000; Potency, µM (top dose mostly 108 µM), without a hit: top-dose activity change, negative = inhibition, actives largely listed as inhibitors; P18054; purified 12hLO, xylenol orange hydroperoxide absorbance; AID 1671190
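Purified human 12hLO at 150 nM in 25 mM Hepes, 0.01% Triton X-100, pH 7.0, preincubated 15 min at room temperature with compound. Reaction started with 40 uM arachidonic acid, 30 min at room temperature. Hydroperoxide measured by Fe-xylenol orange, 573/405 nm absorbance ratio.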
Sfp inh: Sfp phosphopantetheinyl transferase inhibition | Potency, µM, without a hit: largest response in the series, negative = inhibition, usual class: inhibitors | Biochemical Sfp PPTase activity, qHTS | hit rate 3.5% among 310,000;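 note: the enzyme is Sfp with the accession as filed and its product quenches rhodamine fluorescence; 0% = enzyme reaction without inhibitor and -100% = no enzyme wells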
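After 15 min at room temperature with compound, 15 nM Sfp received 5 uM rhodamine-CoA plus 12.5 uM BHQ-2-ybbR (50 mM Hepes pH 7.6, 10 mM MgCl2). Rate came from the fluorescence difference over 30 min, ex 525/em 598 nm.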
Active calls of the source: *; [ ] = dose if it differs, or a comment. Calls come from the whole dose curve; as a rule, active = well fitted curve in the direction sought with a large enough effect; inconclusive = small, poorly fitted or top-dose-only effect, or another doubt; inactive = no such curve, though single readings can be large; an effect the other way counts as inactive or inconclusive. Unless noted, % is set by controls: 0 for no effect and ±100 for the full control effect; potency is the fitted concentration of half-maximal effect.

How did CCCC(CCC(=O)Nc1ccc(C(=O)OCC)cc1)C(=O)O (stereo not given) do in these assays?
VDR inhibitor: 13.4%; PLK1 PBD inh: -1.0%; ALOX12 inh: 0.0%; Sfp inh: 30.1%

Results for CCCc1ccc(C2=Nn3c(nnc3C(C)C)SC2)cc1 ?
VDR inhibitor: 79.4µM*; PLK1 PBD inh: 10.6µM*; Sfp inh: 22.4µM*

How did Cc1ccc(-c2nc3c(Cl)cc(C(F)(F)F)cn3c2Cc2ccccc2)cc1 do in these assays?
PLK1 PBD inh: 5.3%; ALOX12 inh: inconclusive

What do the screens show for `CN1CCC(C(=O)N2CCN(C3CCNCC3)C(=O)C2)CC1`?
ALOX12 inh: 7.7%[6.33 µM]

How did Nc1nc(-c2ccccc2)c(Br)c(=O)[nH]1 do in these assays?
VDR inhibitor: -4.7%; ALOX12 inh: -1.1%[22.9 µM]

How did COc1ccc(NCc2cc3ccc(OC)cc3n(CC(=O)Nc3cc(Cl)ccc3C)c2=O)cc1 do in these assays?
VDR inhibitor: 4.1%; ALOX12 inh: -14.4%

How did O=C1C(=Cc2ccco2)CCC1=Cc1ccco1 do in these assays?
VDR inhibitor: inconclusive; PLK1 PBD inh: inconclusive; ALOX12 inh: 35.5µM*

What do the screens show for `Cc1cc(C)cc(NC(=O)CN(C)S(=O)(=O)c2ccc3[nH]c4c(c3c2)CCCC4)c1`?
VDR inhibitor: 18.5%; ALOX12 inh: -7.5%

What do the screens show for `CC(=O)c1ccc(S(=O)(=O)NCC(=O)N2CCN(C/C=C/c3ccccc3)CC2)cc1`?
VDR inhibitor: -15.9%; PLK1 PBD inh: 26.7µM*; ALOX12 inh: 180.9%

How did C[C@H]1CN([C@@H](C)CO)C(=O)c2cc(C#CCC3CCCC3)cnc2O[C@@H]1CN(C)C(=O)CC1CC1 do in these assays?
PLK1 PBD inh: -15.2%; ALOX12 inh: 44.7µM*

Results for O=[N+]([O-])c1cc(C2Nc3cccc4cccc(c34)N2)ccc1Cl ?
VDR inhibitor: -15.2%; PLK1 PBD inh: -8.6%; ALOX12 inh: 39.8µM*; Sfp inh: inconclusive

Results for Nc1nc(-c2ccc(Cl)cc2)cn1N ?
VDR inhibitor: -13.6%; PLK1 PBD inh: inconclusive; ALOX12 inh: inconclusive; Sfp inh: 1.0%

How did COc1cccc(NC(=O)NNC(=O)CCc2ccc(O)c(O)c2)c1 do in these assays?
VDR inhibitor: 2.8%; PLK1 PBD inh: -2.5%; ALOX12 inh: inconclusive; Sfp inh: 56.2µM*

Results for CC(C)N(CCNS(=O)(=O)c1ccc(Cl)cc1)C(C)C ?
VDR inhibitor: 20.2%; PLK1 PBD inh: 2.2%; ALOX12 inh: inconclusive; Sfp inh: -9.9%

How did CCCN(CC(=O)Nc1ccccc1OC)C(=O)c1cc(-c2ccccc2)nn1-c1ccccc1 do in these assays?
VDR inhibitor: 0.8%; PLK1 PBD inh: 1.7%; ALOX12 inh: 44.7µM*

What do the screens show for `CCc1ccc(C(=O)COC(=O)CNC(=O)Cc2ccccc2)cc1`?
VDR inhibitor: 12.3%; PLK1 PBD inh: 10.6%; ALOX12 inh: inactive; Sfp inh: 12.7%

Results for O=C(Cn1cnc2sc3c(c2c1=O)CCCC3)NCC(=O)Nc1c(F)cccc1F ?
VDR inhibitor: -13.1%; PLK1 PBD inh: 33.6µM*; ALOX12 inh: -1.1%; Sfp inh: -20.7%

What do the screens show for `O=S(=O)(c1ccc2c(c1)OCCO2)N1CCC(n2cnc3cc(F)ccc32)CC1`?
VDR inhibitor: 2.5%; PLK1 PBD inh: -8.6%; ALOX12 inh: -4.4%; Sfp inh: -7.8%

What do the screens show for `CCOC(=O)C1=C(C)N=c2s/c(=C\c3ccc(OCC(=O)O)cc3)c(=O)n2C1c1ccccc1OC` (stereo not given)?
VDR inhibitor: inconclusive; PLK1 PBD inh: -11.2%; ALOX12 inh: 17.8%; Sfp inh: -12.5%

Results for COC(=O)c1cc(Br)c(=O)n(-c2ccc(OC)cc2)c1 ?
VDR inhibitor: 28.8%; PLK1 PBD inh: -3.3%; ALOX12 inh: 121.0%; Sfp inh: 16.9%

Results for CCOc1ccc(S(=O)(=O)N2CCN(C(=O)c3cc(-c4ccccc4)nn3-c3ccccc3)CC2)cc1 ?
VDR inhibitor: -7.6%; PLK1 PBD inh: -5.3%; ALOX12 inh: inconclusive

What do the screens show for `O=C1CCN(C(=O)Cn2c(=O)oc3ccccc32)CCCCCCN1`?
ALOX12 inh: 17.0%

How did COc1ccc(/C=C/C(=O)Nc2ccc(NC(C)=O)cc2)cc1S(=O)(=O)N1CCOCC1 do in these assays?
VDR inhibitor: -15.1%; PLK1 PBD inh: 29.9µM*; ALOX12 inh: 0.0%; Sfp inh: 9.5%

Screens: PubChem, National Center for Advancing Translational Sciences (NCATS)
